Results on 46 molecules are retold here after PubChem BioAssay AID1851 (National Center for Advancing Translational Sciences (NCATS), 2009).

About 4,000 (25%) of roughly 16,000 compounds were called active. About 26% were inconclusive and are not listed. Only a sample is shown. Unmarked numbers belong to inactive results. The call rests on the fitted dose curve; in most records, active means well fitted curve in the direction sought with a large enough effect; inconclusive means small, poorly fitted or top-dose-only effect, or effect the other way; inactive means no such curve, though single readings can be large or run the other way.
On the % scale 0 is the no-effect control and ±100 the full control effect.

Sequence of Cytochrome P450 2C9 (Homo sapiens) (P11712 whole entry, looked up): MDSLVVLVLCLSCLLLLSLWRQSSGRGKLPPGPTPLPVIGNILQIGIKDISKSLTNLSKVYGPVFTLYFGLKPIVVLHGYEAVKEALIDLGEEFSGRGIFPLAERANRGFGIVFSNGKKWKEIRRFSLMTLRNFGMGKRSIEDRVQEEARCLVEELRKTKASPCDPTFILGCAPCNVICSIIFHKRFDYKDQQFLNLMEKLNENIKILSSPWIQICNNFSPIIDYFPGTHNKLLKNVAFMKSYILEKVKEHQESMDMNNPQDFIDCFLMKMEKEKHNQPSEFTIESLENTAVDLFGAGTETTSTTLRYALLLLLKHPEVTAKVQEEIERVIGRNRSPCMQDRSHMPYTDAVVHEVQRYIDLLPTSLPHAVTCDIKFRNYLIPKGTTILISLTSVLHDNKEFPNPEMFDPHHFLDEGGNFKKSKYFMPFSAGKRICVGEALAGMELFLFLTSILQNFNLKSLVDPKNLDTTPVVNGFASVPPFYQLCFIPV

The experiment concerns the target Cytochrome P450 2C9 (Homo sapiens) (UniProt P11712). The experiment can be described thus: Cytochrome panel assay with activity outcomes. Conditions: recombinant CYP, pro-luciferin dealkylation, luminescence, p450-cyp2c9; series mostly up to 57.1 µM; activity, negative = inhibition: at the top concentration.
As for `NCCNCC1CCNCC1`, the activity, negative = inhibition was 9.94% [at 11.4 µM].
Still for that read-out and setting: as for `COCCNC(=O)c1ccc2c(c1)nc(C)n2-c1cc(OC)c(OC)c(OC)c1`, the figure is 12.1%.
On to `COC(=O)CNC(=O)CCCCC(=O)NCC(=O)OC`, for which the “activity, negative = inhibition” value was 5.38%.
Take `Cc1[nH]c(N)nc(=S)c1CCC(=O)O`: the activity, negative = inhibition was 2.61% [at 11.4 µM].
`COc1cccc(Cn2c(=O)cnc3cnc(Oc4cccc(Cl)c4)nc32)c1`: the AC50 was 3.98 µM (active).
`CC(=O)NCCNc1ccnc(-c2ccccc2C)n1`: the activity, negative = inhibition was 7.25% [at 2.29 µM].
Still for that read-out and setting: as for `O=S(=O)(/N=C(/Nc1ccccn1)c1ccccc1)c1ccccc1`, the figure is -21.9%; as for `O=C(O)[C@@H]1[C@@H]2C[C@@H]3[C@@H](OC(=O)[C@@H]31)[C@H]2Br`, -8.47% [at 11.4 µM]; as for `CCCCNc1ccc(C(=O)OCCOCCOCCOCCOCCOCCOCCOCCOCCOC)cc1`, -19.2% [at 25.6 µM].
`O=C(O)c1ccc(NCc2nc3cc4ccccc4cc3[nH]2)cc1`: the activity, negative = inhibition was 8.12% [at 11.4 µM].
Still for that read-out and setting: as for `C[C@H](O/N=C1/[C@H]2O[C@@H]2[C@@H](O)[C@H]2[C@H]1CCn1c(=O)n(-c3ccccc3)c(=O)n12)c1cn([C@H]2COC[C@H]2O)nn1`, the figure is 0.305% [at 11.4 µM].
Take `COc1cc(CNCc2ccccn2)ccc1OCc1ccc(Cl)cc1Cl`: the “activity, negative = inhibition” value was -15.6%.
With `CCC(NC(=O)c1ccccc1NC(=O)c1ccco1)C(=O)NC1CCCCC1` (stereo unspecified), the AC50 is 7.08 µM (active).
As for `CCSc1nnc(-c2ccc(Cl)cc2)c2ccccc12`, the AC50 was 2 µM (active).
Still for that read-out and setting: as for `Cc1nn(Cc2c(F)c(F)c(F)c(F)c2F)c(C)c1NC(=O)c1c(-c2ccccc2)nn(-c2ccccc2)c1C`, the figure is 7.08 µM (active).
Consider `CC1CCCC(C)N1C(=O)C1CC(c2ccc(F)cc2)=NO1` (stereo unspecified), for which the AC50 is 10 µM (active).
On to `CCCC[C@@H]1C[C@H]1C(NC(=O)c1cccs1)c1ccc(Cl)cc1` (stereo partly specified), for which the AC50 was 1 µM (active).
The same measure, in the same setting: as for `COc1ccc(NC(=O)CN2CCN(CC(=O)Nc3ccccc3Cl)CC2)cc1`, the figure is 8.91 µM (active).
With `O=C(COc1ccccc1C(=O)N/N=C\c1ccc(O)c(O)c1)N/N=C/c1ccc(O)c(O)c1`, the AC50 is 12.6 µM (active).
On to `CCc1ncc(CO)n1Cc1cccc2ccccc12`, for which the activity, negative = inhibition is -1.15% [at 11.4 µM].
On the same count and under the same terms, as for `C[N+]1(NCC[N@@+]2(C)CCc3ccccc3C2)CCCCC1`, the figure is 5.5% [at 11.4 µM].
Consider `O=C1Nc2ccccc2C1=Nc1cccc2ncccc12`, for which the activity, negative = inhibition was 17.9% [at 11.4 µM].
With `COc1ccc(-n2c(=O)c(-c3ccccc3)nc3cncnc32)cc1`, the “activity, negative = inhibition” value was -26.2%.
The same measure, in the same setting: as for `O=c1c(-c2ccc(F)cc2)nc2cncnc2n1-c1ccccc1`, the figure is -21.2%.
Turning to `OC[C@@H](O)CN1CCN(c2ccccc2)CC1`, the “activity, negative = inhibition” value is 5.85% [at 25.6 µM].
With `CCN1CCCC1CNC(=O)C(=O)Nc1ccc(OC)cc1` (stereo unspecified), the “activity, negative = inhibition” value is 3.7%.
The same measure, in the same setting: the figure for `CN1CCCC2(CCN(C(=O)c3cccn3C)CC2)C1` is 9.11%; for `Cc1ccccc1/C=N\NC(=O)c1csnn1` it is -21.1%.
In the case of `C#C[C@]1(O)CC[C@@H]2[C@H]3CCc4cc(OC)ccc4[C@@H]3CC[C@@]21C`, the activity, negative = inhibition is -27.5% [at 25.6 µM].
For `C=CC[C@@H]1C=C[C@@H](O/N=C\C[C@@H]2C=C[C@H](OC(C)=O)[C@H](COC(C)=O)O2)[C@@H](CO)O1`, the activity, negative = inhibition was -4.4% [at 11.4 µM].
As to `CC1=C(C(=O)Nc2cccnc2)C(c2cccnc2)n2nc(-c3cccs3)nc2N1` (stereo unspecified), the AC50 was 8.91 µM (active).
Regarding `CN(C)c1ncc2nc(-c3cccs3)c(=O)n(-c3ccccc3)c2n1`, the “activity, negative = inhibition” value is -16.4%.
With `CCOC(=O)C1=C(C)C(c2ccccc2OC)NC(=S)N1` (stereo unspecified), the AC50 is 15.8 µM (active).
Regarding `CN(Cc1ccco1)c1cc(-c2ccccc2Cl)ncn1`, the activity, negative = inhibition was -2.34% [at 2.29 µM].
Same read-out and setting: the figure for `COc1ccccc1CNc1ncncc1-c1cccnc1` is -1.61% [at 2.29 µM].
As to `COc1ccc(S(=O)(=O)NCc2ccc(C(=O)N3CCN(c4ccccn4)CC3)cc2)cc1`, the concentration at half-maximal activity (AC50) was 3.98 µM (active).
With `COc1ccc(-n2c(=O)c(-c3cccs3)nc3cncnc32)cc1`, the “activity, negative = inhibition” value is -4.83%.
Turning to `COc1nc(Oc2ccc(/C=N/O)cc2)nc(N(C)C)n1`, the “activity, negative = inhibition” value was 3.8%.
As for `O=c1c(-c2ccccc2)nc2cnc(N3CCOCC3)nc2n1CCc1ccccc1`, the AC50 is 7.94 µM (active).
With `Cc1cc(N2C(=O)C(O)=C(C(=O)c3ccco3)C2c2ccc(O)cc2)no1` (stereo unspecified), the AC50 was 11.2 µM (active).
Still for that read-out and setting: the entry for `Cc1nn(Cc2ccc([N+](=O)[O-])cc2)c(=O)n1-c1cccc(F)c1` is “inactive”.
`CCC(NC(=O)C1(C)CC1(Br)Br)c1ccc(C)cc1` (stereo unspecified): the AC50 was 5.01 µM (active).
`O=C(N/N=C1/C[C@@H](O)[C@@H](O)[C@@H]2[C@H]3C(=O)N(c4ccc(F)cc4F)C(=O)[C@@H]3CC[C@@H]12)OCc1ccccc1`: the activity, negative = inhibition was -1.14% [at 11.4 µM].
`Cc1nc2ncnn2c(C)c1CCC(=O)Nc1ccc(S(=O)(=O)N2CCCCCC2)cc1`: the AC50 was 3.16 µM (active).
With `Cc1cccc(OCCCC(=O)Nc2ccccc2C(F)(F)F)c1`, the “activity, negative = inhibition” value is 47.3%.
On the same count and under the same terms, the figure for `O=C(Cn1ccnc1[N+](=O)[O-])NCCO` is -0.606% [at 25.6 µM].

As a reminder, the AC50 is the concentration at which the activity in the assay is half-maximal.
